Test results taken from article PMC4336329 (PLoS ONE, 2015).
Out of some 310,000 compounds screened, about 14,000 (4.5%) showed an effect of 50% or more. The effect is printed as a negative number. The list comes from a sample in which strong results are over-represented; it also holds similar structures and randomly drawn compounds.

Target: human ether-à-go-go-related gene (hERG) potassium channel (human, UniProt Q12809)
Assay: primary screen, population patch clamp on CHO cells stably expressing hERG; higher = less effect of the substance
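Also: peak tail current of the secondary pulse compared with the same well before compound.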

human ether-à-go-go-related gene (hERG) potassium channel, sequence (Q12809 whole entry, looked up): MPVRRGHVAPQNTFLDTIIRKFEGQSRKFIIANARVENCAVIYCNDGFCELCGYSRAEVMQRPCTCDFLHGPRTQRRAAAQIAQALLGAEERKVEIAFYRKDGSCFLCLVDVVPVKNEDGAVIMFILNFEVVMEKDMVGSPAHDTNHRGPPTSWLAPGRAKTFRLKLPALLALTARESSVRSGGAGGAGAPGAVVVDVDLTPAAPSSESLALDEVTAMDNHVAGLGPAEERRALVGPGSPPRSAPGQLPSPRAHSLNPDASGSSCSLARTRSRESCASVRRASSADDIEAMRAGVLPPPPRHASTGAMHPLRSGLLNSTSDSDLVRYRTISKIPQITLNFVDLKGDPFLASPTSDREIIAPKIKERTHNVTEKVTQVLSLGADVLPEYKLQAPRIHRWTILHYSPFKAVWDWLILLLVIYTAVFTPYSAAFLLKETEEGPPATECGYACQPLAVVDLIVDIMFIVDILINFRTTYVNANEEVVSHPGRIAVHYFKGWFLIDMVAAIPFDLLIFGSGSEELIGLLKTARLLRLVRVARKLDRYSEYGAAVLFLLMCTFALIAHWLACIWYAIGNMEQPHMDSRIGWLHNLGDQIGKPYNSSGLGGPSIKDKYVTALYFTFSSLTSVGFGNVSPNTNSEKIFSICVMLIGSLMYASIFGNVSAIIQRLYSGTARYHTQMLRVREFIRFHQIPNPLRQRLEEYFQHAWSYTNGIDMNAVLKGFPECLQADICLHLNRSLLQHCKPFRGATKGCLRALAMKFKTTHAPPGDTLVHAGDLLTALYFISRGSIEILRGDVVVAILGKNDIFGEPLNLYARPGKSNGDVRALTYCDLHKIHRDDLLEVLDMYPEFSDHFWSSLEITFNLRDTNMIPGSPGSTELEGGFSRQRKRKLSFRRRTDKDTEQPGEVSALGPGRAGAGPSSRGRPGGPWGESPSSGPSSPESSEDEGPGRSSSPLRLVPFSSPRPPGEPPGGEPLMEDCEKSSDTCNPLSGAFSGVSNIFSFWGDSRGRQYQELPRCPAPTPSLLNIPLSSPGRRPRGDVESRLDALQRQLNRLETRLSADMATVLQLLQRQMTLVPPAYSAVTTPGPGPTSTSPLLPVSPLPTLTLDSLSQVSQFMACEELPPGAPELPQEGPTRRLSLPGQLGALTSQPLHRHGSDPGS

SMILES	hERG current change (%, negative = inhibition) at 10uM [%]
C/C=C(\C)C(=O)NCCN1C2=NC[C@H](C(C)C)N2C[C@H]1Cc1ccc(O)cc1	23.1
CCCCNCCCOc1ccc(C)cc1Br.O=C(O)C(=O)O	-35
CCOC(=O)N1CCN(CC(O)COc2c(C)cc(C)cc2C)CC1.Cl (centres unmarked)	-18
C/C(=N\NC(=O)c1cccc(N/N=C(\C)c2ccc([N+](=O)[O-])cc2)c1)c1ccc([N+](=O)[O-])cc1	1.39
CO/N=C(\N)c1nonc1N	0.407
N#Cc1cc([N+](=O)[O-])ccc1N1CCCC1	-38
CCN(CC)CCCNC(=O)c1cn(C)c2ccc(S(=O)(=O)N(C)C3CCCCC3)cc2c1=O	-24.8
Cc1cc(C(C)(C)C)cc(C)c1C(=O)O	0.0126
COc1cccc(C(=O)Nc2cc(NC(=O)c3ccco3)ccc2OC)c1	-5.19
CCOC(=O)C1(CCOc2ccccc2)CCN(Cc2ccc3c(c2)OCCO3)CC1	-73.3
O=C(Nc1ccc(F)cc1F)C1CCN(C(=O)c2ccc(Br)cc2)CC1	-30.2
COc1cc(Nc2ccccn2)cc(C(=O)Nc2cccc(C(F)(F)F)c2)c1	-2.6
CCCCCC(=O)Nc1ccc(N2CCN(C(=O)CCC)CC2)cc1	-32.8
CN=c1sc2ccccc2n1CC(O)c1ccccc1 (centres unmarked)	-21.4
COc1cccc(CNCC(O)COc2ccc(C(=O)c3ccccc3)cc2)c1 (centres unmarked)	-34.7
O=C(CCN1CCOCC1)Nc1ccc(Br)cc1C(=O)c1ccccc1	-19.6
COc1ccc(CCn2c(=N)c(C(=O)NCC3CCCO3)cc3c(=O)n4ccccc4nc32)cc1 (centres unmarked)	-77.9
Cc1ccc(S(=O)(=O)/N=C(/Nc2c(C)n(C)n(-c3ccccc3)c2=O)c2ccc(Cl)cc2)cc1	-57
C=CCc1cc(OC)ccc1OCC(O)CN1CCN(c2ccc(OC)cc2)CC1 (centres unmarked)	-59.7
O=C(Nc1ccc(S(=O)(=O)N2C[C@@H]3C[C@@H](C2)c2cccc(=O)n2C3)cc1)c1ccc(F)cc1	-2.39
Cc1sc2nc(SCC(=O)NCc3ccco3)n(Cc3ccccc3)c(=O)c2c1C	-3.84
CC(=O)Cc1nsc(NC(=O)c2cccc(F)c2)n1	12.5
CCCCCc1nc2c(c3c1CCCC3)CCCC2	-71.7
O=C(Nc1cccc(C(F)(F)F)c1)c1cccnc1N1CCCC1	13.2
Cc1csc(CN(C)C(=O)CC2C(=O)NCCN2Cc2ccc(F)c(F)c2)n1 (centres unmarked)	6.02

SMILES	hERG current change (%, negative = inhibition) at 10uM [%]
O=C(CSc1nc2c(c(=O)n1-c1ccc(Cl)cc1)SCC2)N1CCOCC1	-14.2
Cc1ccc(S(=O)(=O)n2[nH]c(=O)c(CCO)c2C)cc1	8.83
O=C(CCCCCN1C(=O)[C@@H]2Cc3ccccc3CN2C1=O)Nc1cccc(F)c1	-67.9
O=C(O)c1ccc(NS(=O)(=O)c2ccc(C(=O)Nc3ccccc3)cc2)cc1	-8.65
Cc1nn(Cc2ccccc2)c(C)c1C(=O)OCC(=O)Nc1cccc(S(N)(=O)=O)c1	-0.587
O=C(c1ccco1)N1CCN(S(=O)(=O)c2ccc(Oc3ccccc3)cc2)CC1	-31.5
CC(C)(C)NC(=O)CCC1COc2ccccc2O1 (centres unmarked)	-4.27
O=C(CN1CCCCC1)Nc1cccc(-n2cnnn2)c1	0.45
COc1ccc(OC)c2[nH]c(=O)c(CCNC(=O)C(=O)c3c(C)[nH]c4ccccc34)cc12	-1.04
O=C(Nc1ccc(CN2CCOCC2)cc1)c1cc2ccccc2o1	-50.2
CC(C)C[C@H]1CN=C(N(C)C)N1CCCCc1ccccc1	-64.7
COc1ccc(N2CCN(c3ccc4nnc(CCC(=O)Nc5ccc(C)cc5)n4n3)CC2)cc1	-70.1
CCn1cc2nc(SCC(=O)Nc3ccc(OC)cc3OC)n(Cc3ccc(OC)cc3)c(=O)c2n1	1.42
Cc1cccc(C(=O)NCC2CCN(C(=O)c3cccc(C)c3)CC2)c1	-51.2
O=C1NCN(c2ccccc2)C12CCNCC2	3.05
Cc1cc(C)c2nc(N(CCN(C)C)C(=O)c3ccc(S(=O)(=O)N(C)CC4CCCO4)cc3)sc2c1.Cl (centres unmarked)	-43.6
CC(=O)C1=C(O)C(=O)N(c2ccc(Br)cn2)C1c1ccccc1F (centres unmarked)	10.6
Cc1c(C(=O)NCCSCc2ccc(F)cc2)cnn1-c1ccc(Cl)cc1	-34.6
O=C(NN1C(=O)c2ccccc2NC1c1ccc([N+](=O)[O-])o1)c1ccc([N+](=O)[O-])cc1 (centres unmarked)	-65.5
COc1ccccc1NC(=O)c1ccc(-n2cccn2)nc1	3.91
Cc1ccc(C(C(=O)NC2CCCCC2)N(C(=O)c2csnn2)C2CCCC2)o1 (centres unmarked)	-7.71
O=C(c1ccncc1)N1CCCC(N2CCN(c3ccc(F)cc3)CC2)C1 (centres unmarked)	-44.6
CCOc1ccc(C(=O)OC2CCCN(C)C2)cc1.Cl (centres unmarked)	-18.1
O=S(=O)(c1cnc[nH]1)N1CCN(c2ccc(F)cc2)CC1	-3
O=c1c2ccccc2nnn1-c1ccc(Br)cc1	12

SMILES	hERG current change (%, negative = inhibition) at 10uM [%]
Cl.c1cc(Nc2ncnc3sc4c(c23)CCC4)ccn1	19.3
O=C1N=C(N2CCOCC2)S/C1=C/c1cccs1	-5.52
CCN(CC)c1nc(Nc2ccc([N+](=O)[O-])cc2)nc(N(CC)CC)n1	11.1
CC1CN(CCCOc2ccc([N+](=O)[O-])cc2)CC(C)O1.O=C(O)C(=O)O (centres unmarked)	-71.6
CSc1ccc(C(=S)N2CCN(Cc3ccccc3)CC2)cc1	-50.4
CCN(C(=O)C1CCCN1S(=O)(=O)c1ccc2c(c1)n(C)c(=O)c(=O)n2C)c1ccccc1 (centres unmarked)	-3.32
Fc1ccccc1CN1CCC(Cc2ccccc2)CC1	-24.4
Cc1ccc(S(=O)(=O)N2CCC(=O)N(C(COCc3ccccc3)C(C)C)CC2)cc1 (centres unmarked)	-23.2
Cc1ccc(-n2nc(C)c(NS(=O)(=O)c3ccccc3)c2C)cc1C	-16.9
O=C1NCCc2c1[nH]c1ccccc21	-77
O=C1c2ccccc2C(=O)N1CSc1nnc2c3ccccc3n(CCc3ccccc3)c2n1	14.4
NC(=S)Cc1nc2n(n1)Cc1ccccc1-2	21.6
Cc1cc(Cl)ccc1OCCCC(=O)NNC(=O)c1ccncc1	-30.2
COc1cc(CN2CCN(Cc3ccc(C)cc3)C(CCO)C2)ccc1O (centres unmarked)	-19.6
COc1cccc(C(=O)NC(=S)Nc2ccc3[nH]c(=O)[nH]c3c2)c1	-70.3
COC(=O)[C@@H]1CCCN1Cc1c(C(=O)N2CCOCC2)nc2c(C)cccn12	24.1
COc1ccc(NC(=O)N2c3ccc(OC)cc3C(C)=CC2(C)C)cc1	20.1
Fc1ccc(CSc2nnc(CN3CCOCC3)n2-c2ccccc2)c(Cl)c1	-24
COc1ccc(N2CCN(CC(=O)NCc3ccc(Cl)cc3)CC2)cc1	-55.7
O=C(O)CN1C(=O)CSc2ccccc21	-30.6
CCCCn1c(CN2CCN(C(=O)OCC)CC2)nc2c1c(=O)[nH]c(=O)n2C	6.72
COc1ccc(C(=O)Nc2ccc(-c3cn4ccsc4n3)cc2)cc1S(=O)(=O)N1CCOCC1	-9.6
Br.CCN(CC)CCn1c(=N)n(CC(=O)c2ccc(C)cc2)c2ccccc21	-40.8
Fc1ccccc1C1CCN(Cc2nc(CC3CC3)no2)C1 (centres unmarked)	2.1
NC(=O)[C@@H]1CC2(CC(c3cccc(NC(=O)COc4ccc(Cl)cc4)c3)=NO2)CN1C(=O)COc1ccc(Cl)cc1 (some centres unmarked)	-29.4

SMILES	hERG current change (%, negative = inhibition) at 10uM [%]
Cl.O=C(CSc1nc2ccccc2[nH]1)N1CCN(C(=O)c2ccco2)CC1	-23.4
Cc1cc(OCC(O)CNC(C)(C)C)ccc1Cl.Cl (centres unmarked)	-4.91
C=CCSc1nc2c(c(=O)[nH]1)C(C(C)C)C(C#N)=C(N)O2 (centres unmarked)	3.05
N#Cc1ccc(Cn2cc(C(=O)c3ccco3)c3ccccc32)cc1	-76.7
O=C(NN1CCOCC1)c1cn(-c2ccccc2)nc1-c1cccs1	-1.47
COc1ccccc1N1CCN(Cc2cc(=O)c(OCC(=O)Nc3ccccc3)co2)CC1	25.5
CCN1CCN(C(=S)c2ccc(-c3ccccc3)cc2)CC1	-15.4
COCCSc1ccccc1C(=O)N1CCN(c2ccccc2OC)CC1	8.73
CCN(CC)CCn1c2c(c(SCC(=O)Nc3ccc(F)c(F)c3)nc1=O)CCC2	-70.5
CCOC(=O)NNC(=S)Nc1c(C)n(C)n(-c2ccccc2)c1=O	4.89
Cc1cc2c(c(=O)o1)C(c1cccs1)C(C#N)=C(N)O2 (centres unmarked)	4
COc1cc(CN2CCN(C(=O)COc3ccccc3)CC2)cc(OC)c1OC	-14.1
COc1ccc(CC(C)NCCc2ccc(OC)c(OC)c2)cc1 (centres unmarked)	-60.3
COc1ccccc1CNc1ncccn1.O=C(O)C(=O)O	23.6
COc1ccc(OC)c(NC(=O)[C@@H]2CCCN2C(=O)c2cccs2)c1	-2.19
CCCC(c1nnnn1C1CCCCC1)N1CCN(C2CCCC2)CC1.Cl (centres unmarked)	-46.4
CCOC(=O)C(C(=O)Nc1ccc(C)cc1)C1CCCCC1 (centres unmarked)	0.407
Cc1cc(OCCN2CCCC2)ccc1C(C)C	-22.5
CCOC(=O)C1=C(C)NC(SCC(N)=O)=C(C#N)C1c1cccs1 (centres unmarked)	-13.2
CCCOc1ccc(N2C(=O)CC(N3CCN(c4nc5ccccc5s4)CC3)C2=O)cc1 (centres unmarked)	8.46
O=C(Cn1nnc(-c2ccccc2F)n1)Nc1ccc2c(c1)OCCO2	11.3
CC(C)(C)c1ccc(C(=O)NNc2ccc(F)cc2F)cc1	9.96
COc1ccc(S(=O)(=O)N2CCC(C(=O)N3CCc4ccccc4C3)CC2)cc1OC	-27.4
